Data: PubChem BioAssay
Activity calls are given as the source filed them. No rule for the calls is given here.

Columns and labels:
[1] = enhancers of glutamate uptake in motor neurons, MN-1 cell line (AID 1612); conditions: MN-1 motor neuron cells, stronger effect = higher value;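 also: tested at 1 µM final; 0% = mean of DMSO vehicle wells on each plate; positive means more glutamate uptake than control and negative means less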
[2] = suppressors of polyglutamine aggregation in yeast, 75Q-TubH (AID 1616); conditions: S. cerevisiae 75Q-TubH polyglutamine aggregation suppression; stronger effect = higher value
[3] = inhibitors of Cryptococcus chitosan production, flow cytometry, Cibacron Brilliant Red staining (AID 1347148); conditions: Cryptococcus neoformans chitosan, stronger effect = lower value; at 10 µM unless noted;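 also: compound exposure lasted three days at 37 degrees C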
[4] = reducers of polyQ inclusions in PC12 cells, cell-based, NGF-treated PC12, GFPQ80 (AID 1614); conditions: PC12 NGF-treated GFP-polyQ80 inclusion reduction;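 also: lower means fewer inclusions and 0 means no inclusions at all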

## CN1C2CCC1CC(OC(c1ccccc1)c1ccccc1)C2 (configuration not stated)
[1]
  glutamate uptake change: -4.45%
[2]
  aggregation suppression score: 1.04

## O=c1[nH]c2ccccc2c2ccccc12
[3]
  fold fluorescence: 3.09 [at 256.1 µM] (inactive)

## CN(C)CC/C=C1/c2ccccc2COc2ccccc21
[1]
  glutamate uptake change: 2.11%
[4]
  inclusion score: 2
[2]
  aggregation suppression score: 1.19

## COc1cc([C@@H]2c3cc4c(cc3[C@@H](O[C@@H]3O[C@@H]5CO[C@@H](C)O[C@H]5[C@H](O)[C@H]3O)[C@H]3COC(=O)[C@H]23)OCO4)cc(OC)c1O
[3]
  fold fluorescence: 5.2 [at 85 µM] (inactive)
